We go through 52 compounds from PubChem BioAssay AID2501 (Southern Research Specialized Biocontainment Screening …, 2010).

Molecules are shown by their SMILES. Among all 2,200 compounds or so, about 1,200 (55%) were called active. The set was probably picked from earlier hits. This is one part of the list. A number with no mark means an inactive call. The limit is not given here; nearly all actives have IC50 up to about 92 µM.

This test is described as follows: counter assay for TAg ATPase ADP read-out – biochemical, ADP-Hunter, fluorescence, counter-screen (AID 2501).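 Also: purified T antigen ATPase.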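 As to inhibition: 0% = enzyme with vehicle and 100% = reference inhibitor wells; higher means more inhibition.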 To be noted: series mostly up to 100 µM; inhibition: at the top concentration.
`CCn1c(C)nc2cc(C(=O)N/N=C/c3ccc(OC)c(O)c3)ccc21`: the 50% inhibitory concentration (IC50) was 3.58 µM (active).

With `O=Nc1ccc(NOC(=O)c2ccccc2Br)cc1`, the IC50 is 22.1 µM (active).

On to `CC(C)c1ccc(S(=O)(=O)N2CCN(CC(=O)c3ccc(O)c(O)c3)CC2)cc1`, for which the IC50 was 5.79 µM (active).

Consider `Nc1cc(S(=O)(=O)c2ccc(O)c(N)c2)ccc1O`, for which the IC50 is 3.9 µM (active).

On to `O=c1c2c(-c3ccco3)csc2nc(SCc2cn3cccnc3n2)n1-c1ccccc1`, for which the “inhibition” value is -21.5%.

Regarding `COc1cc(/C=c2\sc3n(c2=O)CCCN=3)ccc1O`, the IC50 is 4.98 µM (active).

Regarding `O=C(OCCc1ccccc1)c1cc(O)c(O)c(O)c1`, the IC50 is 29.2 µM (active).

On to `Oc1ccc(C2=Nn3c(nnc3-c3ccco3)SC2)cc1O`, for which the half-maximal inhibitory concentration (IC50) is 4.93 µM (active).

Regarding `CC(=O)Nc1ccc(NC(=O)C(C)N2CCN(S(=O)(=O)c3ccc(C)cc3)CC2)cc1` (configuration not stated), the “inhibition” value was -33.8%.

Turning to `COc1cc(/C=N/N(C)c2ccccc2)ccc1O`, the half-inhibitory concentration (IC50) is 8.84 µM (active).

Regarding `Cc1occc1C(=O)N/N=C/C=C/c1ccc(N(C)C)cc1`, the IC50 was 12.2 µM (active).

As to `COc1ccc(-c2nnc(SC(C)C(=O)Nc3c(C)n(C)n(-c4ccccc4)c3=O)o2)cc1` (configuration not stated), the “inhibition” value was 3.49%.

Consider `Cc1cccc(C)c1NCC(=O)N1CCN(Cc2ccccc2)CC1`, for which the “inhibition” value is -18.3%.

As for `Nc1nc(Sc2c([N+](=O)[O-])cc(C(F)(F)F)cc2[N+](=O)[O-])n[nH]1`, the “inhibition” value is 0.27%.

Consider `C=CCOC(=O)C1=C[C@@H](c2ccc3c(c2)OCO3)C[C@@H](OCCCCO)O1`, for which the “inhibition” value was 11.6% [at 50 µM].

On to `CSc1nc(Cl)cc(Nc2ccc(O)cc2)n1`, for which the IC50 is 11.3 µM (active).

For `COCCCNC(=S)N/N=C/c1ccc(O)cc1O`, the IC50 was 6.62 µM (active).

On to `Oc1ccc(-c2csc(Nc3ncccn3)n2)cc1O`, for which the concentration for half-maximal inhibition (IC50) was 10.2 µM (active).

`COc1cc(/C=N/NC(=O)c2nnn(-c3nonc3N)c2-c2cccs2)ccc1O`: the IC50 was 3.94 µM (active).

As for `CCS(=O)(=O)c1ncc(Cl)c(C(=O)Nc2ccc(S(=O)(=O)N3CCC(C)CC3)cc2)n1`, the “inhibition” value was -17.6%.

For `FC(F)(F)C1CCCN(c2nsc3ccccc23)C1` (configuration not stated), the “inhibition” value is 23.6%.

With `CCn1c(SCC(=O)Nc2ccc(N(C)C)cc2)nnc1C1CC1`, the IC50 is 5.16 µM (active).

On to `NN/C(=C\[N+](=O)[O-])Nc1ccc(Cl)cc1`, for which the “inhibition” value is -17%.

As for `O=c1cc(CSc2ccc(Cl)cc2)[nH]c2[nH]n(-c3ccccc3)c(=O)c12`, the IC50 is 16.2 µM (active).

As for `Cc1ccn2cc(-c3ccc(O)c(O)c3)nc2c1`, the IC50 is 7.1 µM (active).

With `CN(C)c1ccc(NC(=O)COC(=O)Cn2nnc3ccccc32)cc1`, the half-maximal inhibitory concentration (IC50) was 4.51 µM (active).

As for `O=S(=O)(NC1=NCCCCC1)c1ccc2sc(NS(=O)(=O)c3ccc4ccccc4c3)nc2c1`, the “inhibition” value is 26.5%.

Turning to `CC(=O)Oc1ccc(C(=O)Nc2ccccc2C(=O)N2CCCCC2)cc1`, the “inhibition” value was 21.5%.

Turning to `Cc1ccc(/C=c2\sc3nc(-c4ccco4)nn3c2=O)o1`, the “inhibition” value was 21.2%.

For `O=c1c2ccccc2sn1-c1cc(S(=O)(=O)N2CCOCC2)ccc1N1CCOCC1`, the concentration for half-maximal inhibition (IC50) is 12.5 µM (active).

Turning to `Oc1ccc(N2CCN(C(c3ccncc3)c3nnnn3C3CCCC3)CC2)cc1` (configuration not stated), the IC50 was 3.39 µM (active).

For `CCOc1ccc(N2CSC3=C(C#N)C(c4ccco4)CC(=O)N3C2)cc1` (configuration not stated), the IC50 is 10.4 µM (active).

For `O=C(Nc1ccc(O)cc1)C1CC=CCC1` (configuration not stated), the concentration for half-maximal inhibition (IC50) was 6.87 µM (active).

`Cc1ccc(-n2sc3ccccc3c2=O)cc1S(=O)(=O)N1CCCCC1`: the IC50 is 24.1 µM (active).

Consider `COc1ccc2c(=O)c3c(=O)n(Cc4ccco4)c(-c4ccco4)nc3oc2c1`, for which the “inhibition” value was 7.05%.

With `CC(=O)Nc1ccc(S(=O)(=O)Nc2nc3ccccc3nc2Nc2ccc(N)cc2)cc1`, the IC50 is 5.8 µM (active).

`Cc1ccc(CNc2ccc3c(c2)ncn3C(C)C)cc1`: the half-inhibitory concentration (IC50) was 12.7 µM (active).

Turning to `Cc1cc(=O)[nH]c2ccc(S(=O)(=O)Nc3ccc(O)cc3)cc12`, the IC50 was 7.34 µM (active).

On to `CCC(=Nc1ccccc1O)C1=C(O)CC(c2ccccc2)CC1=O` (configuration not stated), for which the IC50 was 8.32 µM (active).

Consider `Cc1ccc2c(c1)C(c1ccccc1)N(C(=O)c1ccc(S(=O)(=O)N3CCOCC3)cc1)CC(=O)N2` (configuration not stated), for which the “inhibition” value is -15.6%.

Turning to `COc1ccc(N2C3=C(CC4=C2CCCC4=O)C(=O)CCC3)cc1`, the “inhibition” value was 19.4%.

For `COc1cc(/C=C2\SC(=S)N(NC(=O)c3cccnc3)C2=O)ccc1O`, the IC50 was 6.17 µM (active).

Consider `CCOC(=O)C1=C(O)C(=O)N(Cc2cccnc2)C1c1ccc(OC)cc1` (configuration not stated), for which the “inhibition” value was -22.7%.

For the compound `COc1cc(/C=N/Nc2ccccn2)ccc1O`, the half-maximal inhibitory concentration (IC50) was 8.27 µM (active).

Regarding `O=C(NNC(=O)c1ccccc1O)c1ccc(-c2ccc([N+](=O)[O-])cc2)o1`, the “inhibition” value is 7.79%.

Turning to `CCN(CC)S(=O)(=O)c1ccc(N/N=C/c2ccc(O)cc2)nc1`, the IC50 was 4.57 µM (active).

Regarding `CS(=O)(=O)N1CCc2cc(C(=O)Nc3ccc(O)cc3)ccc21`, the IC50 is 7.2 µM (active).

With `COCC(C)NC(=O)c1cccc([N+](=O)[O-])c1` (configuration not stated), the “inhibition” value was -5.06%.

As for `CC(C)c1ccc(S(=O)(=O)N2CCN(CCC(=O)Nc3ccc(N(C)C)cc3)CC2)cc1`, the IC50 was 12 µM (active).

Regarding `O=C(CCC(=O)N1CCN(c2ccccc2F)CC1)N1CCN(c2ccccc2)CC1`, the “inhibition” value was -11.5%.

In the case of `CCOC(=O)Cn1c(=O)oc2cc(S(=O)(=O)NCCC(C)C)ccc21`, the “inhibition” value was 17.2%.

`O=C(C1CCCN(S(=O)(=O)c2cccc3nonc23)C1)N1CCN(c2ccccc2)CC1` (configuration not stated): the “inhibition” value is 9.89%.
